# Values joined by “and” are separate entries in the source; they are usually repeats but may differ in a detail not shown here. Equal values may be shown once. Hit rate of the full screen: of about 2,000 compounds, about 100 (5%) were called active. No stated cut-off is given here; in the data, active means z-score above about 2; inactive means the rest. The full list was thinned out, with actives kept by preference. More than one record can exist for a structure, and the calls need not agree.
# Experiment: modulators of mitochondrial supercomplex assembly, cell-based, luminescence, Hoechst nuclei count (AID 1645838);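 further: control cybrid cells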
# Details: Cells, luminescence/Hoechst cell count ratio, supercomplex reporter; for z-score: stronger effect = higher value; for cell count: measured here: cell number, Hoechst nuclei count
# [1] = library stock concentration (final well concentration not given) 80 uM
# [2] = library stock concentration (final well concentration not given) 400 uM
# [3] = library stock concentration (final well concentration not given) 2 mM
# [4] = library stock concentration (final well concentration not given) 10 mM
# [5] = library stock concentration (final well concentration not given) 46 uM
# [6] = library stock concentration (final well concentration not given) 278 uM
# [7] = library stock concentration (final well concentration not given) 1.67 mM
compound,measurement,setting,value
CCCCC(C)(C)[C@H](O)/C=C/[C@@H]1[C@@H](C/C=C\CCCC(=O)O)[C@@H](O)C[C@H]1O,z-score,,-0.23 (inactive)
same,cell count,,5200
CCCCC/C=C\C=C\C(O)CCCCCCCC(=O)OC[C@@H](COC(=O)CCCCCCC/C=C\C=C\C(O)CCCCC)OC(=O)CCCCCCC/C=C\C=C\C(O)CCCCC (stereo not given in full),z-score,,-0.295 (inactive)
same,cell count,,5700
CC(=O)c1ccc2c(c1)c1cc(C(C)=O)ccc1n2CCNC(C)C,outcome,library stock 2 mM,inactive; censored for cell count
same,outcome,library stock 10 mM,inactive; censored for cell count
same,z-score,[1],0.38 (inactive)
same,z-score,[2],4.83 (active)
same,cell count,[1],5240
same,cell count,[2],2850
CCCCCC(=O)CC[C@@H]1[C@@H](C/C=C\CCCC(=O)O)[C@@H](O)C[C@H]1O,z-score,,0.125 (inactive)
same,cell count,,5560
CCCCCCCCCCCCCCCCCCOC[C@H](COP(=O)([O-])OCC[N+](C)(C)C)OC(C)=O,z-score,,-1.9 (inactive)
same,cell count,,5980
CCN(CC)Cc1ccc(C(=O)N(CCc2ccccc2OC)C2CCNC2)cc1 (stereo not given),z-score,[1],0.157 (inactive)
same,z-score,[2],0.267 (inactive)
same,z-score,[3],0.915 (inactive)
same,z-score,[4],3.1 (active)
same,cell count,[1],5850
same,cell count,[2],5490
same,cell count,[3],4680
same,cell count,[4],3340
C[C@@H]1C[C@H]2O[C@@H]2/C=C\C=C\C(=O)Cc2c(Cl)c(O)cc(O)c2C(=O)O1,outcome,,inactive; censored for cell count
CCOc1cc(CC(=O)NC(CC(C)C)c2ccccc2N2CCCCC2)ccc1C(=O)O (stereo not given),z-score,[5],-0.125 (inactive)
same,z-score,[6],-0.238 (inactive)
same,z-score,[7],-0.332 (inactive)
same,z-score,[4],-0.204 (inactive)
same,cell count,[5],4820
same,cell count,[6],5070
same,cell count,[7],5220
same,cell count,[4],4740
O=C(O)C1CCC(c2cc3cccnc3c(-c3cccc(F)c3)n2)CC1 (stereo not given),z-score,[5],0.62 (inactive)
same,z-score,[6],1.24 (inactive)
same,z-score,[7],1.5 (inactive)
same,z-score,[4],1.76 (inactive)
same,cell count,[5],6220
same,cell count,[6],6290
same,cell count,[7],5980
same,cell count,[4],6420
COc1cccc2cc(-c3nc(C4CCC(C(=O)O)CC4)n4ncnc(N)c34)[nH]c12 (stereo not given),outcome,library stock 10 mM,inactive; censored for cell count
same,z-score,[1],-0.563 (inactive) and 0.107 (inactive)
same,z-score,[2],-0.188 (inactive) and 0.529 (inactive)
same,z-score,[3],1.25 (inactive) and 2.27 (active)
same,cell count,[1],4660 and 5660
same,cell count,[2],3600 and 4570
same,cell count,[3],2190 and 2510
COc1ccc(/C=C/c2cc(O)cc(O)c2)cc1O,outcome,,inactive; censored for cell count
Cc1cnc(Nc2ccc(OCCN3CCCC3)cc2)nc1Nc1cccc(S(=O)(=O)NC(C)(C)C)c1,outcome,library stock 10 mM,inactive; censored for cell count
same,z-score,[5],-0.00359 (inactive)
same,z-score,[6],-0.105 (inactive)
same,z-score,[7],5.46 (active)
same,cell count,[5],4980
same,cell count,[6],5010
same,cell count,[7],2610
C=CCn1c(=O)c2cnc(Nc3ccc(N4CCN(C)CC4)cc3)nc2n1-c1cccc(C(C)(C)O)n1,outcome,library stock 1.67 mM,inactive; censored for cell count
same,outcome,library stock 10 mM,inactive; censored for cell count
same,z-score,[5],-0.147 (inactive)
same,z-score,[6],-0.118 (inactive)
same,cell count,[5],4940
same,cell count,[6],4830
